Compounds with a hit are over-represented: about 3.5% of the library has one in this group of screens.
KCNK9 inh = KCNK9 potassium channel inhibitors, primary screen, HEK293 cells, thallium flux | hit rate 1.2% among 310,000 | FluxOR thallium flux fluorescence; hits give low values | AID 488922, 2010 | B-score at 10 µM | Potassium channel subfamily K member 9 (Homo sapiens), Q9NPC2;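 active = ratio B-score over 3 SD below the library mean, with starting fluorescence within 5 SD of its mean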;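 note: negative B-score means less thallium flux so channel inhibition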
Kir21 inh = inhibitors of mouse Kir2.1 inward-rectifier potassium channel. B-score at 10 µM. HEK293-Kir2.1, FluxOR thallium flux fluorescence; hits give low values. Inward rectifier potassium channel 2 (Mus musculus), P35561. hit rate 0.85% among 310,000. AID 1672, 2009;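 active = fluorescence ratio B-score at or below minus 3 SD of library scores, with starting-brightness B-score within 2 SD, cut at about -4.2 in these data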;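 note: channel flux triggered by added potassium and thallium sulfate stimulus; B-score of peak minus minimum fluorescence over baseline after thallium stimulus; more negative B-score means stronger Kir2.1 block with less thallium influx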
KCNK3 inh = human KCNK3 channel inhibitors, primary screen, CHO cells, FluxOR thallium flux, B-score; hit rate 0.84% among 340,000; FluxOR fluorescence; hits give low values; B-score at 10 µM; Potassium channel subfamily K member 3 (Homo sapiens), O14649;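 active = B-score under library mean minus 4 SD, starting fluorescence ratio at most library mean plus 5 SD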;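 note: more negative B-score means stronger inhibition of thallium flux through KCNK3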
Target sequence (O14649 whole entry, looked up): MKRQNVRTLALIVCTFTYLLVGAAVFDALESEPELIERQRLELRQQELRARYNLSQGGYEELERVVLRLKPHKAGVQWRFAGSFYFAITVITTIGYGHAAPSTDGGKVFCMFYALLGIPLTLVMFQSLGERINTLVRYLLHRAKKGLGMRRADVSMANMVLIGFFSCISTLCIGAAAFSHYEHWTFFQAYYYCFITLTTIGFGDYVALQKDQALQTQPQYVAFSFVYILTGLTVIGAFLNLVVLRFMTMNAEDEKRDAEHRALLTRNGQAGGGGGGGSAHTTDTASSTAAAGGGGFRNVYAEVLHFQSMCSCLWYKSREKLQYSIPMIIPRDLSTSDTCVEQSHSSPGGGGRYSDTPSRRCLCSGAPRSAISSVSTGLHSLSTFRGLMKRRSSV
TMEM16A act = TMEM16A chloride channel activators or potentiators, primary screen, cell-based, HTS; Anoctamin-1 (Mus musculus), Q8BHY3; HEK293 TMEM16A/YFP-H148Q/I152L, iodide quench fluorescence; hits give low values; B-score at 10 µM; hit rate 0.3% among 340,000;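 active = fluorescence-ratio B-score plate-corrected deviation score at least 3 library SD below zero, with starting fluorescence score within 5 deviations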;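 note: channel opened by trigger with iodide after compound preincubation; score built on the fluorescence ratio of max minus min over baseline; more negative score means more quench and so TMEM16A activation or potentiation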
TMEM16A inh = TMEM16A chloride channel inhibitors, primary screen, cell-based, HTS | Anoctamin-1 (Mus musculus), Q8BHY3 | normalized B-score (activity score, 25-100; higher = stronger inhibition) at 10 µM | hit rate 1.2% among 310,000 | HEK293 TMEM16A/YFP iodide influx fluorescence, ionomycin;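 active = ratio plate-corrected score three or more library SD toward inhibition, starting fluorescence score within five deviations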;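 note: score derived from kinetic fluorescence span divided by baseline fluorescence per well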
KCNK3 confirm = retest of human KCNK3 channel inhibitors, confirmation, CHO cells, FluxOR thallium flux, triplicate; shares compounds with KCNK3 inh; FluxOR fluorescence; 0% buffer, 100% carvedilol maximal block; ratio percent of control, % at 10 µM; hit rate 99% among 2,400; AID 651638, 2012;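 active = ratio percent of control, averaged over triplicates, above buffer control mean plus 5 SD, cut at about 64% in these data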;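 note: ratio is the fluorescence rise from min to max over baseline after thallium stimulus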
KCNK3 uninduced = thallium flux inhibition in non-induced cells, primary screen, counter-screen for KCNK3 inhibitor project, cell-based, non-induced KCNK3 line, FluxOR thallium, triplicate; shares compounds with KCNK3 inh; non-induced KCNK3 parental cells; hits give low values; thallium flux ratio (lower = more inhibition) at 10 µM; hit rate 40% among 2,400; AID 651747, 2012;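 active = thallium flux ratio, averaged over three wells, more than 5 SD below the buffer control mean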;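 note: host cells are CHO cells without KCNK3 induction; ratio is peak minus trough fluorescence over baseline then normalized to buffer controls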
Numbers without * were called inactive; i = inactive; / = not tested or not shown.

SMILES | KCNK9 inh | Kir21 inh | KCNK3 inh | TMEM16A act | TMEM16A inh | KCNK3 confirm | KCNK3 uninduced
CC1c2cc3c(cc2CCN1C(=O)c1ccc(Br)cc1)OCCCO3 (stereo not drawn) | i | 2.24 | i | i | i | / | /
CCc1ccc(-c2cc(C)no2)cc1S(=O)(=O)N1CCN(c2cccc(C)c2C)CC1 | i | 0 | i | i | i | / | /
c1ccc(-c2nc(-c3ccco3)n3ccccc23)cc1 | i | 0 | -9.75* | i | i | 116.0* | 0.148*
CCCOc1cc(C)c(Cl)cc1S(=O)(=O)N(CC)CC | i | -3.33 | -11.2* | i | i | 99.3* | i
Cc1ccc(N(C(=O)CNC(=O)c2ccco2)C(C(=O)NC2CCCCC2)c2ccncc2)c(C)c1 (stereo not drawn) | i | 1.09 | i | i | i | / | /
CCC(C)n1c(/C=C/c2ccccc2)nc2ccccc21 (stereo not drawn) | i | 0 | -9.82* | i | i | 88.0* | i
Clc1ccccc1CSc1snnc1-c1ccccc1 | i | -1.97 | i | i | i | / | /
O=C(c1cccc2ccccc12)C1CCCN(C(=O)c2ccc(N3CCOCC3)cc2)C1 (stereo not drawn) | i | -0.89 | -9.27* | i | i | 98.7* | i
COc1ccc(/C=C/C(=O)c2ccc(NC(=O)c3cccs3)cc2)cc1OC | i | -1.38 | i | i | i | / | /
Cc1c(C)c2ccc(OC(C)C(=O)NCCCN3CCOCC3)c(C)c2oc1=O (stereo not drawn) | i | 0.77 | i | i | i | / | /
COc1cc(C(=O)N/N=C/c2ccc(OC(=O)c3cccc(C)c3)c(OC)c2)ccc1O | i | -1.85 | -8.73* | i | i | 82.3* | i
COc1ccc(N=N/C(=C\O)C(=O)c2cccs2)cc1 | i | -0.06 | i | i | i | / | /
CCOc1cccc(C(=O)Nc2cccc(C(C)=O)c2)c1 | i | -4.04 | i | i | i | / | /
O=C(COC(=O)c1ccc(S(=O)(=O)N2CCCCC2)cc1)Nc1ccccc1Cl | / | / | i | i | / | / | /
O=C(Nc1cccc(O)c1)c1cccc(NC(=O)c2cccs2)c1 | -7.99* | -0.45 | -12.6* | i | i | 110.0* | i
CC[C@@H](C(=O)[C@@H](C)[C@@H](O)[C@H](C)[C@@H]1O[C@@H]([C@@H](CC)C(=O)O)CC[C@@H]1C)[C@H]1O[C@]2(C=C[C@@H](O)[C@]3(CC[C@@](C)([C@H]4CC[C@](O)(CC)[C@H](C)O4)O3)O2)[C@H](C)C[C@@H]1C | / | / | i | i | / | / | /
C/C=C/c1ccc(OCCCCOc2ccccc2C(C)=O)c(OC)c1 | i | 0.93 | i | i | i | / | /
CC(C)n1ncc2c(C(=O)Nc3cccc(C#N)c3)cc(C3CC3)nc21 | / | / | -11.7* | i | / | 117.7* | 0.132*
CCOC(=O)/C(C#N)=C/c1cc2ccccc2nc1N1CCCCC1 | -7.25* | -0.01 | -9.54* | i | i | 0.0 | i
CCOC(=O)N1C/C(=C\c2ccccc2)C(=O)/C(=C/c2ccccc2)C1 | i | 0.22 | -10.5* | i | / | 113.3* | i
CCn1c(NCc2cc(Br)ccc2NS(=O)(=O)c2ccc(C)cc2)nc2ccccc21 | i | -0.49 | -10.7* | i | i | 119.7* | i
Cc1cccc2c1-c1sc(C(=O)N3CCCCC3)cc1CO2 | i | 1.6 | -11.7* | i | i | 89.7* | i
Fc1cccc(C2CCCCN2Cc2nc(C3CC3)no2)c1 (stereo not drawn) | i | -1.45 | i | i | i | / | /
O=C(Cn1c(CO)nc2ccccc21)Nc1cc(C(F)(F)F)ccc1N1CCOCC1 | i | -0.37 | -10.2* | i | i | 65.7* | i
CCC(=NCc1ccco1)c1c(C(F)(F)F)[nH]n(-c2nc3ccccc3s2)c1=O | i | 2.05 | -9.05* | i | i | 114.0* | i
SMILES | KCNK9 inh | Kir21 inh | KCNK3 inh | TMEM16A act | TMEM16A inh | KCNK3 confirm | KCNK3 uninduced
COc1ccc(NC(=O)C2CCCN(S(=O)(=O)c3cccc4cccnc34)C2)c(OC)c1 (stereo not drawn) | i | -1.49 | i | i | i | / | /
Cc1cc(C)c(C#N)c(SCSCc2ccccc2)n1 | i | -0.67 | -9.72* | i | i | 106.7* | i
Cc1ccc(C)c(CSCC(=O)NCc2cccs2)c1 | i | -2.21 | -10.9* | i | i | 84.3* | i
COC(=O)c1cc2sc(Cl)cc2n1CC(=O)Nc1ccc(OC)c(OC)c1OC | i | 0.21 | i | i | i | / | /
CC(C)CN(CC(C)C)c1nc(N)c(C#N)c(CC#N)c1C#N | -7.52* | -2.22 | -10.6* | i | i | 92.0* | i
COc1ccc(CN(C)CC(=O)Nc2cccc(S(=O)(=O)N(C)c3ccccc3)c2)c(OC)c1 | / | / | i | i | / | / | /
COCCCN(C(=S)Nc1cc(Cl)cc(Cl)c1)C(C)c1ccccn1 (stereo not drawn) | i | 1.31 | -10.7* | i | i | 123.0* | 0.158*
CCN(C(=O)COC(=O)COc1ccc(Cl)c(C)c1)C1CCS(=O)(=O)C1 (stereo not drawn) | / | / | i | i | / | / | /
CCOC(=O)C1CN(S(=O)(=O)c2ccccc2)CCN1S(=O)(=O)c1ccccc1 (stereo not drawn) | i | 0.02 | i | i | i | / | /
S=C(c1ccc(-c2cccc(Cl)c2)o1)N1CCOCC1 | i | -2.3 | i | i | i | / | /
CC(OC(=O)c1cccnc1SCc1cc(=O)n2ccccc2n1)c1ccccn1 (stereo not drawn) | i | 2.21 | i | i | i | / | /
CC(=O)N1CCN=C1SCc1ccc(C)cc1 | i | 1.02 | i | i | i | / | /
COC(=O)c1c(NC(=O)CSc2nnnn2-c2ccccc2)sc2c1CCCC2 | i | 0.6 | -9.42* | i | i | 95.7* | i
COc1cccc(CC2(CO)CCCN(Cc3ccccc3Cl)C2)c1 (stereo not drawn) | i | -3.21 | i | i | i | / | /
CC(C)CCN(C(=O)c1ccccn1)c1c(N)n(Cc2ccccc2)c(=O)[nH]c1=O | / | / | i | i | / | / | /
CCOc1nc(SCCOc2ccccc2)nc(N(C)C)n1 | i | 1.46 | -9.64* | i | i | 98.3* | i

Screens from PubChem BioAssay.
